Assay results from PubChem BioAssay (NCATS).
Values joined by “and” are separate entries in the source; they are usually repeats but may differ in a detail not shown here. Identical values can stand only once. Inconclusive results are not listed. Entries that show only a call come without a potency. Active and inactive are the calls of the source. Unless noted, calls follow the shape of the dose curve; as a rule, active = well fitted curve in the direction sought with a large enough effect; inconclusive = small, poorly fitted or top-dose-only effect, or another doubt; inactive = no such curve, though single readings can be large; an effect the other way counts as inactive or inconclusive.

Tests used:
[1] = molecular target: Cytochrome P450 3A4 (Homo sapiens) (UniProt P08684); experiment: qHTS Assay for Inhibitors and Substrates of Cytochrome P450 3A4 (AID 884); also: nearly all actives have a fitted effect of over 50% in size; also: potency is read from the fitted curve at half-maximal effect
Cytochrome P450 3A4 (Homo sapiens), sequence (P08684 whole entry, looked up): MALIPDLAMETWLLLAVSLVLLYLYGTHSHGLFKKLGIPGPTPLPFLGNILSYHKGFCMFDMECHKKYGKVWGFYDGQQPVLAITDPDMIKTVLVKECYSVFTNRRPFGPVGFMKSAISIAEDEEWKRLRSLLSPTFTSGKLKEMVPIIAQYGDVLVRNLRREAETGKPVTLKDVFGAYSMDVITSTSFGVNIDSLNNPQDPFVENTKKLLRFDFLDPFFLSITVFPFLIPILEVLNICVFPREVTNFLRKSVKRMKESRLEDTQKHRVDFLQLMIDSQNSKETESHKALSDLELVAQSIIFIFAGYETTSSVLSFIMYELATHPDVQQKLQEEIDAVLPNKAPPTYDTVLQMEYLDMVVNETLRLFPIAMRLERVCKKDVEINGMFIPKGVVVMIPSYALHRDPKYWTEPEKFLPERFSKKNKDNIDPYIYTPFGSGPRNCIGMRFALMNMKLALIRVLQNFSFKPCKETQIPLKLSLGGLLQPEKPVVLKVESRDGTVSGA
Outline: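 20 nM human CYP3A4 with 25 uM Luciferin-PPXE (at KM) in 200 mM KPO4, preincubated 10 min with compound; NADPH regeneration started a 60 min RT reaction. Luciferin detected by luminescence, normalized to 57 uM ketoconazole as full inhibition.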

[2] = Confirmation and Secondary Assay for Modulators of Hemoglobin Beta Chain Splicing at IVS2 654 locus (AID 910);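 also: per-well total GFP intensity by laser scanning cytometry after 2-day treatment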
Outline: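 HeLa cells stably carrying EGFP interrupted by mutant beta-globin IVS2-654 intron (CMV-driven) were treated with compound for 2 days at 37C; corrected splicing was scored as total peak GFP intensity per well (488 nm excitation, 500-520 nm emission).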

[3] = Confirmation and Secondary Assay for Modulators of Hemoglobin Beta Chain Splicing at IVS2 705 locus (AID 930);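 also: HeLa cells stably expressing the EGFP-705 splicing reporter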
Outline: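 Restored EGFP fluorescence after 2-day compound exposure reports splicing correction in IVS2-705 EGFP reporter HeLa cells; positive control was 500 nM splice-blocking PNA oligo. Signal measured as well total peak GFP intensity (488 nm excitation).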

[4] = qHTS Assay for Lipid Storage Modulators (AID 1519; calls by dose curve); settings: Drosophila S3 cells, BODIPY lipid droplet/cell ratio, laser cytometry, cells loaded with oleic acid; for activity change, negative = inhibition: at 57.5 µM (top of the series)
Outline: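 Cells seeded at 5,000 per well were treated with compounds over a concentration series and loaded with oleic acid (400 uM, as added). Lipid droplet fluorescence (488 nm excitation, 500-530 nm channel) was read by laser-scanning cytometry and normalized to 20 uM Triacsin C.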

[5] = molecular target: Ubiquitin carboxyl-terminal hydrolase 1 (Homo sapiens) (UniProt O94782); experiment: Inhibitors of USP1/UAF1: Pilot qHTS (AID 504865);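 also: rhodamine fluorescence freed from ubiquitin-rhodamine substrate followed over time; top concentration of the series differs between compounds; nearly all actives have a fitted effect of over 35% in size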
Ubiquitin carboxyl-terminal hydrolase 1 (Homo sapiens), sequence (O94782 whole entry, looked up): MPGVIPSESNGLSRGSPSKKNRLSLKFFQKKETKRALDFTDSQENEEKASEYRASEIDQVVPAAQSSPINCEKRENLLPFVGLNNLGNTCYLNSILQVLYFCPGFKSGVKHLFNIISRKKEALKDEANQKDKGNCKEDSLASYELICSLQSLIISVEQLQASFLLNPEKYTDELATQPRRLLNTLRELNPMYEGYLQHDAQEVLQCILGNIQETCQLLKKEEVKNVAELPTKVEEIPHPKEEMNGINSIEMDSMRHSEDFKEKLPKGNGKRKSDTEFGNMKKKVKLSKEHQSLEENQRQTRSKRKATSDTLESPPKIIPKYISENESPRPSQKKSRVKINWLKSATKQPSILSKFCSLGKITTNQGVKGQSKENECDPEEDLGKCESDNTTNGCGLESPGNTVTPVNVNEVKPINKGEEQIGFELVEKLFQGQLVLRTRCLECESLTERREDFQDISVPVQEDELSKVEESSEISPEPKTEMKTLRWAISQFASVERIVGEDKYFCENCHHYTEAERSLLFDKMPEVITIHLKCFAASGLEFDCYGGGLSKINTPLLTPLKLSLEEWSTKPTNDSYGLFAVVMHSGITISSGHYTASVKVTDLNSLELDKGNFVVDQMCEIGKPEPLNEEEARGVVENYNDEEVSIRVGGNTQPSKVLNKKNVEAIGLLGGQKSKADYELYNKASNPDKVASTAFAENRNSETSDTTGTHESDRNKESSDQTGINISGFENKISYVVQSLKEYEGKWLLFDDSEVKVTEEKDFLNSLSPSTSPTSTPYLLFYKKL
Outline: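 1nM USP1/UAF1 + cpd, 15 min RT; start w/ Ub-Rho 150nM final; kinetic FL 480/540 nm, 6 reads q60 s. Buffer 50mM HEPES pH 7.8, 0.5mM EDTA, 1mM TCEP, 0.01% Tween-20, 0.1 mg/ml BSA.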

[6] = molecular target: Luciferin 4-monooxygenase (Photinus pyralis) (UniProt P08659); experiment: Biochemical firefly luciferase enzyme assay for NPC (AID 624030);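 also: purified P. pyralis luciferase at 10 nM with luciferin and ATP substrate; nearly all actives have a fitted effect of over 70% in size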
Luciferin 4-monooxygenase (Photinus pyralis), sequence (P08659 whole entry, looked up): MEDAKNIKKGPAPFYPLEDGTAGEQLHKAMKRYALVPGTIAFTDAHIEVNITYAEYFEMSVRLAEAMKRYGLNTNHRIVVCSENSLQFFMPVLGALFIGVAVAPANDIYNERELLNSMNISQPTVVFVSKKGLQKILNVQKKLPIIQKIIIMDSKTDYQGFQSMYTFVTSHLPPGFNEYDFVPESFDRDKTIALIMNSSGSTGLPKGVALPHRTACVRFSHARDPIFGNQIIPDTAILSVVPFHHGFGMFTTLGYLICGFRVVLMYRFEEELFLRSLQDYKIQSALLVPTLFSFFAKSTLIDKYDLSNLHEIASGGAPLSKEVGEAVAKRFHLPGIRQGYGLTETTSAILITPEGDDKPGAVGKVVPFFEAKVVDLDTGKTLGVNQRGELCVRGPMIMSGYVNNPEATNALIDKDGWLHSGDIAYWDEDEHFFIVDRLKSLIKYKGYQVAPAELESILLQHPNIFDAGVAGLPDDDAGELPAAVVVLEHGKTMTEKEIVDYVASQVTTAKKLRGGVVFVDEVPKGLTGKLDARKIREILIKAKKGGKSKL
Outline: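 Counter-screen for direct inhibition of the luciferase enzyme by approved-drug library compounds, run at 10 nM enzyme in 50 mM Tris acetate (final). Luminescence was read within 5 min of enzyme-buffer addition and normalized to PTC124 versus DMSO (0%).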

[7] = S16 Schwann cell PMP22 intronic element beta-lactamase assay (AID 624044; calls by dose curve; also: nearly all actives have a fitted effect of over 15% in size)
Outline: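 Rat S16 Schwann cells with beta-Lac driven by a PMP22 intronic element, compound-treated 24 h at 37 °C. LiveBLAzer FRET B/G read: 460 nm normalized to potassium clavulanate vs DMSO; 535 nm FRET as viability; concentration-effect curves classified.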

[8] = qHTS profiling for inhibitors of Plasmodium falciparum proliferation (AID 504749); also: nearly all actives have a fitted effect of over 60% in size; settings: P. falciparum in erythrocytes, SYBR Green DNA, 72 h, at 28.7 µM (top of the series)
Outline: (§1)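 P. falciparum-infected erythrocytes (0.3% parasitemia, 2.5% hematocrit final) were exposed to compounds for 72 h at 37 C in 5% CO2, then lysed with SYBR Green buffer overnight at room temperature; parasite DNA fluorescence was normalized to artemisinin and DMSO controls.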

CP201 = experiment: as above; settings: P. falciparum in erythrocytes, SYBR Green DNA, 72 h; series mostly up to 12.8 µM
Outline: as §1

CP262 = experiment: as above; settings: P. falciparum in erythrocytes, SYBR Green DNA, 72 h; series mostly up to 12.8 µM
Outline: as §1

CP266 = experiment: as above; settings: P. falciparum in erythrocytes, SYBR Green DNA, 72 h; series mostly up to 12.8 µM
Outline: as §1

DFO2036 = experiment: as above; settings: P. falciparum in erythrocytes, SYBR Green DNA, 72 h; series mostly up to 12.8 µM
Outline: as §1

FAB9 = experiment: as above; settings: P. falciparum in erythrocytes, SYBR Green DNA, 72 h; series mostly up to 12.8 µM
Outline: as §1

JCK = experiment: as above; settings: P. falciparum in erythrocytes, SYBR Green DNA, 72 h; series mostly up to 12.8 µM
Outline: as §1

P94_40 = experiment: as above; settings: P. falciparum in erythrocytes, SYBR Green DNA, 72 h; series mostly up to 12.8 µM
Outline: as §1

PC15 = experiment: as above; settings: P. falciparum in erythrocytes, SYBR Green DNA, 72 h; series mostly up to 12.8 µM
Outline: as §1

PC49 = experiment: as above; settings: P. falciparum in erythrocytes, SYBR Green DNA, 72 h; series mostly up to 12.8 µM
Outline: as §1

W2 = experiment: as above; settings: P. falciparum in erythrocytes, SYBR Green DNA, 72 h; series mostly up to 12.8 µM
Outline: as §1

[9] = molecular target: Cytochrome P450 3A4 (Homo sapiens) (UniProt P08684); experiment: qHTS Assay for Activators of Cytochrome P450 3A4 (AID 885); also: nearly all actives have a fitted effect of over 65% in size; also: potency is read from the fitted curve at half-maximal effect
Outline: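 Steps: enzyme/substrate mix dispensed; compound added, 10 min RT; NADPH regeneration solution added, 60 min RT; luciferin detection buffer stops reaction; 20 min later luminescence measured.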

[10] = molecular target: DNA dC->dU-editing enzyme APOBEC-3G (Homo sapiens) (UniProt Q9HC16); experiment: qHTS for inhibitors of Vif-A3G interactions: Validation (AID 588379)
DNA dC->dU-editing enzyme APOBEC-3G (Homo sapiens), sequence (Q9HC16 whole entry, looked up): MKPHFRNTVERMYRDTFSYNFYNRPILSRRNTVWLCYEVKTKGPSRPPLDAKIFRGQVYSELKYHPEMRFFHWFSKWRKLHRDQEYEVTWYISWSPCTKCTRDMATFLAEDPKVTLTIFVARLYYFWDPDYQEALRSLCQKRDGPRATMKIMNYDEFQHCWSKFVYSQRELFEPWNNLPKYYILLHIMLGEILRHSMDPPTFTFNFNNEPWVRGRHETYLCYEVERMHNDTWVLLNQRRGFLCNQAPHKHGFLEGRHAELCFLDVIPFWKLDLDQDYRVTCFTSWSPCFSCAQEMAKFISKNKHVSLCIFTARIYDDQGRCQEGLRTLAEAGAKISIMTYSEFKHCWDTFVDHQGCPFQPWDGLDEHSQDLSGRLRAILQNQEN
Outline: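 HeLa cells stably expressing Vif and A3G-eYFP, 700 cells/well, incubated overnight at 37 deg C, then exposed to compound overnight at 37 deg C. Inhibition of Vif-mediated degradation read as increased yellow fluorescence (Ex 488/Em 500-530) by laser-scanning cytometry.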

[11] = measured here: cell count channel max response
[12] = measured here: lipid channel max response

## CC(=O)N[C@@H]1C(O)OC(CO)C(O)C1O (stereo not given in full)
[1]
  Potency: inactive
[2]
  Potency: inactive
[3]
  Potency: inactive
[4]
  activity change, negative = inhibition: 4.62% (inactive)
[4]; [11]
  max response: 4.28%
[4]; [12]
  max response: 11.6%
[5]
  Potency: inactive
[6]
  Potency: inactive
[7]
  Potency: inactive
[8]; parasite line A
  activity, negative = inhibition: 3.66% (inactive)
[8]; parasite line B
  activity, negative = inhibition: 14.7% (inactive)
CP201
  Potency: inactive
CP262
  Potency: inactive
CP266
  Potency: inactive
DFO2036
  Potency: inactive
FAB9
  Potency: inactive
JCK
  Potency: inactive
P94_40
  Potency: inactive
PC15
  Potency: inactive
PC49
  Potency: inactive
W2
  Potency: inactive

## COC(=O)CC1C(C)(C)C(OC(C)=O)C2CC3C4CC(=O)OC(c5ccoc5)[C@]4(C)CCC3[C@@]1(C)C2=O (stereo not given in full)
[1]
  Potency: 0.631 µM (active)
[9]
  Potency: inactive
[2]
  Potency: inactive
[3]
  Potency: inactive
[4]
  activity change, negative = inhibition: -20.8% (inactive)
[4]; [11]
  max response: 1.85%
[4]; [12]
  max response: -17.5%
[5]
  Potency: inactive

## CC1(C)C(=O)CC[C@@]2(C)C1CC(O)[C@@]1(C)C3=CC(=O)OC(c4ccoc4)[C@]3(C)CCC21 (stereo not given in full)
[1]
  Potency: 15.8 µM (active)
[9]
  Potency: inactive
[2]
  Potency: inactive
[3]
  Potency: inactive
[4]
  activity change, negative = inhibition: 11% (inactive)
[4]; [11]
  max response: 13.9%
[4]; [12]
  max response: 28.4%
[5]
  Potency: inactive

## Cc1cc(=O)oc2cc(O[C@@H]3O[C@H](C(=O)O)[C@@H](O)[C@H](O)[C@H]3O)ccc12
[1]
  Potency: inactive
[4]
  activity change, negative = inhibition: 7.88% (inactive)
[4]; [11]
  max response: 8.78%
[4]; [12]
  max response: 16.3%
[5]
  Potency: inactive
[10]
  outcome: inactive

## COC1OC2COC(c3ccccc3)OC2C(O)C1O (stereo not given)
[1]
  Potency: inactive
[4]
  activity change, negative = inhibition: 1.99% (inactive)
[4]; [11]
  max response: 4.47%
[4]; [12]
  max response: 4.04%
[5]
  Potency: inactive
[10]
  outcome: inactive

## CCN(CC)Cc1ccc(Nc2ccnc3cc(Cl)ccc23)cc1O
[1]
  Potency: inactive
[9]
  Potency: 7.94 µM (active)
[2]
  Potency: inactive
[3]
  Potency: inactive
[4]
  activity change, negative = inhibition: -0.352% (inactive)
[4]; [11]
  max response: 18.7%
[4]; [12]
  max response: 21.7%
[5]
  Potency: inactive

## O=c1cc(-c2ccc(O)cc2)oc2ccc(O)cc12
[1]
  Potency: 3.16 µM (active)
[9]
  Potency: inactive
[2]
  Potency: inactive
[3]
  Potency: inactive
[4]
  activity change, negative = inhibition: 6.92% (inactive)
[4]; [11]
  max response: 7.61%
[4]; [12]
  max response: 15.4%
[5]
  Potency: inactive

## C=C1CC/C=C(\C)CC[C@@H]2[C@@H]1CC2(C)C
[1]
  Potency: inactive
[4]
  activity change, negative = inhibition: -10.6% (inactive)
[4]; [11]
  max response: -19.4%
[4]; [12]
  max response: -26.5%
[5]
  Potency: inactive
[10]
  outcome: inactive

## OCC1OC(Oc2cccc3cccnc23)C(O)C(O)C1O (stereo not given)
[1]
  Potency: inactive
[4]
  activity change, negative = inhibition: -4.73% (inactive)
[4]; [11]
  max response: -12.4%
[4]; [12]
  max response: -14.1%
[5]
  Potency: inactive
[10]
  outcome: inactive

## COc1ccc2c(c1)OCC(Cc1ccc(OC)c(OC)c1)C2O (stereo not given)
[1]
  Potency: 7.94 µM (active) and 12.6 µM (active)
[9]
  Potency: inactive
[2]
  Potency: inactive
[3]
  Potency: inactive
[4]
  activity change, negative = inhibition: 6.38% (inactive)
[4]; [11]
  max response: 8.42%
[4]; [12]
  max response: 15.9%
[5]
  Potency: inactive
